Reference: PubChem BioAssay (Tox21)
Results filed as inconclusive are left out. Active and inactive are the calls of the source. Unless noted, calls come from the whole dose curve; as a rule, active = well fitted curve in the direction sought with a large enough effect in the repeat runs; inconclusive = weak or mixed curves; inactive = no such curve, though single readings can be large; an effect the other way counts as inactive or inconclusive.

Legend:
[1] = target: Estrogen receptor beta (Homo sapiens) (UniProt Q92731); test: qHTS assay to identify small molecule agonists of the estrogen receptor beta (ER-beta) signaling pathway (AID 1259377; active = well fitted activation curve with a large enough effect in the signal ratio in the repeat runs, not every such curve was filed as active; the % refers to the signal ratio)
Estrogen receptor beta (Homo sapiens), sequence (Q92731 whole entry, looked up): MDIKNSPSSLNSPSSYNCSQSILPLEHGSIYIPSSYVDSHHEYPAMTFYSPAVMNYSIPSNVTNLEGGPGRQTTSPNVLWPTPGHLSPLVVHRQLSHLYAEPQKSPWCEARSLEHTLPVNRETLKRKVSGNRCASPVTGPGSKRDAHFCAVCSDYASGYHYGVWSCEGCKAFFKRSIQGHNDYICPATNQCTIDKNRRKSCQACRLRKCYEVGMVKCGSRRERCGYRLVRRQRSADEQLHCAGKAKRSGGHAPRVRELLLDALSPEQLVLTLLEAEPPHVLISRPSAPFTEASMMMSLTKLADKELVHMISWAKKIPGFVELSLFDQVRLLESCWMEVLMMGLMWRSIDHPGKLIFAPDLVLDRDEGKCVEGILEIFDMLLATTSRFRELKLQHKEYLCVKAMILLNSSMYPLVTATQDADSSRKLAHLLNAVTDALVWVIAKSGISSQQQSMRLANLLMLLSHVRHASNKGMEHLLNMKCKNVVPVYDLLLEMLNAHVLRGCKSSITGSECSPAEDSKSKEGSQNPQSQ
How it was run: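 Ratiometric beta-lactamase FRET read-out came after 2 h substrate loading at room temperature. It followed 16 h compound treatment at 37C of GripTite HEK293T cells carrying a UAS-bla reporter, plated in 2% charcoal-stripped FBS medium.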

[2] = target: Estrogen receptor beta (Homo sapiens) (UniProt Q92731); test: qHTS assay to identify small molecule antagonists of the estrogen receptor beta (ER-beta) signaling pathway (AID 1259378; active = well fitted inhibition curve with a large enough effect in the signal ratio in the repeat runs, not every such curve was filed as active; the % refers to the signal ratio; note: potency is the fitted concentration of half-maximal effect)
How it was run: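 ER-beta-UAS-bla HEK293T (GripTite) cells in 2% charcoal-stripped FBS medium were preincubated 6 hr at 37C, dosed with compound, then stimulated with 1 nM E2 (final) for 16 hr; beta-lactamase reporter read by B/G FRET fluorescence after 2 hr substrate loading.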

[3] = qHTS assay to identify small molecule agonists of the androgen receptor (AR) signaling pathway in the presence of an antagonist - cell viability counter screen (AID 1259379);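 note: MDA-kb2 human breast cancer cells carrying an MMTV luciferase reporter; series mostly up to about 92 µM; nearly all actives have a fitted effect of over 25% in size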
How it was run: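 A CellTiter-Fluor read-out measured viability of MDA-kb2 reporter cells (MMTV promoter with AR and GR response elements). Treatment: nilutamide 3.0uM final with compounds at 15 concentrations, 16 hr, 37C, 0% CO2.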

[4] = qHTS assay to identify small molecule agonists of the estrogen receptor beta (ER-beta) signaling pathway - cell viability counter screen (AID 1259380); note: nearly all actives have a fitted effect of over 30% in size
How it was run: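 Cells used were ER-beta-UAS-bla HEK293T in medium with 2% charcoal-stripped FBS. They were treated for 16 hr at 37C. Viability came from CellTiter-Glo luminescence.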

[5] = qHTS assay to identify small molecule antagonists of the estrogen receptor beta (ER-beta) signaling pathway - cell viability counter screen (AID 1259382); note: series mostly up to about 92 µM; nearly all actives have a fitted effect of over 55% in size
How it was run: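 Agonist-stimulated (1nM E2) ER-beta-UAS-bla HEK293T cells are incubated with library compounds for 16 hr at 37C. Cell viability is then assessed in the reporter-assay wells by adding CellTiter-Glo and reading luminescence after 30 min.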

[6] = target: Thyrotropin receptor (Homo sapiens) (UniProt P16473); test: qHTS assay to identify small molecule antagonists of the thyroid stimulating hormone receptor (TSHR) signaling pathway (AID 1259385; calls by dose curve; note: nearly all actives have a fitted effect of over 20% in size)
Thyrotropin receptor (Homo sapiens), sequence (P16473 whole entry, looked up): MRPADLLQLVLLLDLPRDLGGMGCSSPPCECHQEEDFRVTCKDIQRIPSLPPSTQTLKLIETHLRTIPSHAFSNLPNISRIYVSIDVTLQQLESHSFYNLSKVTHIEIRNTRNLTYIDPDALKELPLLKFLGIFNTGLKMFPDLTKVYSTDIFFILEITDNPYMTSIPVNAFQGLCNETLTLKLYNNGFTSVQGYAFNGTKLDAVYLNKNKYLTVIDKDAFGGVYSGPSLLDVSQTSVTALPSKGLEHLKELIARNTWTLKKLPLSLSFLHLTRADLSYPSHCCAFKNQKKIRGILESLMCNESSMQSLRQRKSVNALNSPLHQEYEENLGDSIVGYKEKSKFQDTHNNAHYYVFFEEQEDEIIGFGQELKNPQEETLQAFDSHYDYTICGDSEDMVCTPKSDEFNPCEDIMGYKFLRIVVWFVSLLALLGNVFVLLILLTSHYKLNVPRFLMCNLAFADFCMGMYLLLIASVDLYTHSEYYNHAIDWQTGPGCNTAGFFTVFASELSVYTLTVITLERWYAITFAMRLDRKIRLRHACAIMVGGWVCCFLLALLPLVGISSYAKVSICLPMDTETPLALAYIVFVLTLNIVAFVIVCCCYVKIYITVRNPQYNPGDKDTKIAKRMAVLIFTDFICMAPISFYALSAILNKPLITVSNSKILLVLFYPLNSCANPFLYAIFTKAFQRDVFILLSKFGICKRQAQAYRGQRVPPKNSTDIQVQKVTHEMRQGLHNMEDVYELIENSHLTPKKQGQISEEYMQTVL
How it was run: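 TSHR-HEK293 cells were plated and held 18 h at 37C/5% CO2, then given compound plus Ro20-1724 and stimulated with TSH at 1.5 ng/mL final. After 30 min at room temperature, cAMP was detected with cAMP-d2/anti-cAMP-cryptate (1 h) by fluorescence.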

[7] = qHTS assay to identify small molecule agonists of the estrogen receptor alpha (ER-alpha) signaling pathway in the presence of an antagonist - cell viability counter screen (AID 1259386);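 note: series mostly up to about 92 µM; cells exposed to compounds for 22 h at 37 °C before the viability read; nearly all actives have a fitted effect of over 30% in size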
How it was run: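 ICI-182,780 at 10.0nM final accompanies the compound titration (15 concentrations, 22hr, 37C) on VM7Luc4E2 cells. The CellTiter-Fluor fluorescence readout runs in the same wells as the luciferase assay.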

[8] = target: Progesterone receptor (Homo sapiens) (UniProt P06401); test: qHTS assay to identify small molecule agonists of the progesterone receptor (PR) signaling pathway (AID 1346784; calls by dose curve; note: nearly all actives have a fitted effect of over 30% in size)
Progesterone receptor (Homo sapiens), sequence (P06401 whole entry, looked up): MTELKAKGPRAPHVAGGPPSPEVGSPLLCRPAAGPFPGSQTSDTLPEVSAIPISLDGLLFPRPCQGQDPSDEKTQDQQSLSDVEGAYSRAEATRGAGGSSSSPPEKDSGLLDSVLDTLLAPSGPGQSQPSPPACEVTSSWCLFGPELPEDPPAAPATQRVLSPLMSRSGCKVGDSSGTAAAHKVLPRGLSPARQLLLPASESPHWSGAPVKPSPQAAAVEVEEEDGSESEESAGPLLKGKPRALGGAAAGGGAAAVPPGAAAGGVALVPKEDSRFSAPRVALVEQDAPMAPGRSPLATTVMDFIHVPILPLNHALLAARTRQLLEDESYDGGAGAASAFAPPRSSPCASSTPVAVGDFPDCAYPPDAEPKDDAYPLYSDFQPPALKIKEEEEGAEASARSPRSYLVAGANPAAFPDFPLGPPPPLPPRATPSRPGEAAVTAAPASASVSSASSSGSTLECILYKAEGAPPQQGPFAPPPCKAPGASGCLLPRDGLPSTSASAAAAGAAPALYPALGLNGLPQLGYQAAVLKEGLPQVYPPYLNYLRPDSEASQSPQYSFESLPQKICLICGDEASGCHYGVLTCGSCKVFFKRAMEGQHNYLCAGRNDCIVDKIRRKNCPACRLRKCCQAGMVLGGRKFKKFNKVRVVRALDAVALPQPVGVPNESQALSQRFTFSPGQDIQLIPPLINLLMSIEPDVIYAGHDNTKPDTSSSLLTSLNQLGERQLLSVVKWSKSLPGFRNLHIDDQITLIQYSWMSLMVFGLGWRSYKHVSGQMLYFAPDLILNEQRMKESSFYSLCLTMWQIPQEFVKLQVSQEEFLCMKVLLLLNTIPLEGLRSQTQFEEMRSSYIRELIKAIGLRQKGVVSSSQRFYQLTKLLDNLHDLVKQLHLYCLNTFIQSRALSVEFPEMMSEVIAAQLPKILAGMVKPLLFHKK
How it was run: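 Agonist qHTS: compounds pinned onto 3,000 PR-UAS-bla HEK 293T cells per well in charcoal-stripped serum medium, 16hr at 37C, then beta-lactamase activity measured by LiveBLAzer FRET fluorescence after 2 hours at room temperature.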

[9] = target: Progesterone receptor (Homo sapiens) (UniProt P06401); test: qHTS assay to identify small molecule antagonists of the progesterone receptor (PR) signaling pathway (AID 1346795; active = well fitted inhibition curve with a large enough effect in the signal ratio in the repeat runs, not every such curve was filed as active; the % refers to the signal ratio; note: potency is the fitted concentration of half-maximal effect)
How it was run: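 Antagonist mode with agonist R5020 at 1 nM final and 16 hr incubation at 37C. Reporter was beta-lactamase driven by UAS in HEK293T (PR-UAS-bla), 2% charcoal-stripped serum; signal from LiveBLAzer FRET substrate, 2 hr at room temperature.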

[10] = qHTS assay to identify small molecule antagonists of the progesterone receptor (PR) signaling pathway - cell viability counter screen (AID 1346798); note: series mostly up to about 92 µM; nearly all actives have a fitted effect of over 50% in size
How it was run: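 Cytotoxicity read as CellTiter-Glo luminescence (30 min, room temperature) in the same wells as the beta-lactamase readout. HEK293T PR-UAS-bla cells in charcoal-stripped 2% FBS received compound and R5020, then 16 h at 37C, 5% CO2.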

[11] = qHTS assay to identify small molecule agonists of the progesterone receptor (PR) signaling pathway - cell viability counter screen (AID 1346799; calls by dose curve; note: nearly all actives have a fitted effect of over 45% in size)
How it was run: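 Cytotoxicity measured by CellTiter-Glo luminescence (30 min, RT) in the same wells as the PR beta-lactamase agonist read. Those HEK293T cells had 16 h compound treatment at 37 C in 2% charcoal-stripped FBS medium.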

[12] = qHTS assay to identify small molecule antagonists of the TGF-beta/Smad signaling pathway - cell viability counter screen (AID 1346824); note: nearly all actives have a fitted effect of over 50% in size
How it was run: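 SBE-bla HEK 293T cells were plated overnight at 37 C, then given compounds in DMSO plus TGF-beta1 (added as 0.25 ng/mL solution) for 5 hr. After the bla read, CellTiter-Glo was added to the same wells and luminescence read after 30 min at room temperature.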

[13] = qHTS assay to identify small molecule agonists of the TGF-beta/Smad signaling pathway - cell viability counter screen (AID 1346829); note: top concentration of the series differs between compounds; nearly all actives have a fitted effect of over 45% in size
How it was run: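 HEK 293T SBE-bla line, 5 hr compound exposure at 37 C, multiplexed CellTiter-Glo viability read by luminescence.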

[14] = qHTS assay to identify small molecule agonists of the TGF-beta/Smad signaling pathway (AID 1346859; active = well fitted activation curve with a large enough effect in the signal ratio in the repeat runs, not every such curve was filed as active; the % refers to the signal ratio; note: series mostly up to about 77 µM)
How it was run: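 Fluorescence (ex 405 nm; em 460 and 530 nm) was read 2 h after LiveBLAzer FRET substrate at RT. The preceding compound treatment of overnight-plated SBE-bla HEK293T cells lasted 5 h at 37 C.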

[15] = target: Thyrotropin-releasing hormone receptor (Homo sapiens) (UniProt P34981); test: qHTS assay to identify small molecule antagonists of the thyrotropin-releasing hormone receptor (TRHR) signaling pathway (AID 1346877; active = well fitted inhibition curve with a large enough effect in the repeat runs, not every such curve was filed as active; note: series mostly up to about 51 µM)
Thyrotropin-releasing hormone receptor (Homo sapiens), sequence (P34981 whole entry, looked up): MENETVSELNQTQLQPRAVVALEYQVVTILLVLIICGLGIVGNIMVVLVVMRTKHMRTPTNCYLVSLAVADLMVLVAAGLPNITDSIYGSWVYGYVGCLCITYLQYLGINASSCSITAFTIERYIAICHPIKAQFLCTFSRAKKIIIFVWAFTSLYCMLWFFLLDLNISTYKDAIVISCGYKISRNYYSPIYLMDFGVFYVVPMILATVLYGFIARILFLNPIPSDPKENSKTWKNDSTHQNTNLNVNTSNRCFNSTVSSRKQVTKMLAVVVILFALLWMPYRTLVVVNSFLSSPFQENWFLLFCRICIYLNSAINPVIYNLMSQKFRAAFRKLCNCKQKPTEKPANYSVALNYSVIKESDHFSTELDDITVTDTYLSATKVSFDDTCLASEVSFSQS
How it was run: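 Screening used HEK293 cells engineered with TRHR, with a brief 5 min room-temperature compound exposure preceding addition of TRH to 1 nM. The read-out was kinetic calcium-dye fluorescence, concentration-response from 15 doses in triplicate.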

[16] = target: Thyrotropin-releasing hormone receptor (Homo sapiens) (UniProt P34981); test: qHTS assay to identify small molecule agonists of the thyrotropin-releasing hormone receptor (TRHR) signaling pathway (AID 1346891; calls by dose curve; note: series mostly up to about 58 µM)
How it was run: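 Agonist-mode intracellular calcium readout: kinetic fluorescence over 3 min at 1 s intervals after compound addition to TRHR-HEK293 cells (18 h seeded, 2 h dye-loaded at 37 C). Fifteen concentrations, triplicates.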

[17] = target: Androgen receptor (Homo sapiens) (UniProt P10275); test: qHTS assay to identify small molecule agonists of the androgen receptor (AR) signaling pathway in the presence of an antagonist (AID 1259381; calls by dose curve; note: nearly all actives have a fitted effect of over 15% in size)
Androgen receptor (Homo sapiens), sequence (P10275 whole entry, looked up): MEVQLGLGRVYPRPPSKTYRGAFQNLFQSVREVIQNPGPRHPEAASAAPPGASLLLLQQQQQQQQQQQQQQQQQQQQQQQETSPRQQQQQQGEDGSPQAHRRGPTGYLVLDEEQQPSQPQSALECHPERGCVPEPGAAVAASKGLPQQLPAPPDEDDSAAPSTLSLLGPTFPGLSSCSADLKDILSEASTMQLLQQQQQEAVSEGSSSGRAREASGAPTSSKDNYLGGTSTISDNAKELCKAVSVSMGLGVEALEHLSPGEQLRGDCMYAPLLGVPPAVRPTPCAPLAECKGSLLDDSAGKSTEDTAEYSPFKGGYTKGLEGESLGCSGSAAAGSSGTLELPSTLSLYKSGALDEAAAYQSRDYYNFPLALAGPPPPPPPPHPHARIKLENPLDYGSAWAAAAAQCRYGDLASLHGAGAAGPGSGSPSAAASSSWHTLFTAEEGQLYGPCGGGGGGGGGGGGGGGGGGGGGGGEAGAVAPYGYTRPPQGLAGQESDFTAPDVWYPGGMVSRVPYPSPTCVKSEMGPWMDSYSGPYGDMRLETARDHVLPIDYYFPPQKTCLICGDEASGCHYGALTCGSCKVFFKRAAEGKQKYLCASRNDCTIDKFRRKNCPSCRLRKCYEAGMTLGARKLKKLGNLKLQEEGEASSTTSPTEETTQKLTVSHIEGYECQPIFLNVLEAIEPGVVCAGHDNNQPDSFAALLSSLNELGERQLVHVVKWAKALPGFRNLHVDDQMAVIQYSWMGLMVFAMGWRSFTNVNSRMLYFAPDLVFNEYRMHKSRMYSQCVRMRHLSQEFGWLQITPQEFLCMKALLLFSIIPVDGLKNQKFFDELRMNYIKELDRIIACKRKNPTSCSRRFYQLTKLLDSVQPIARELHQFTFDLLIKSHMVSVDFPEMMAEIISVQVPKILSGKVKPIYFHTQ
How it was run: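 Using human MDA-kb2 cells with an MMTV promoter–luciferase construct (AR and GR response elements), agonist activity is scored under 3.0uM nilutamide (final) co-treatment; 16hr incubation, 37C, luminescence readout via ONE-Glo.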

[18] = qHTS assay to identify small molecule agonists or antagonists of the thyroid stimulating hormone receptor (TSHR) signaling pathway - wild type cell line counter screen (AID 1259384; calls by dose curve)
How it was run: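 Wild-type HEK293 cells were plated 18 h at 37 C/5% CO2, pin-dosed with compound plus Ro20-1724 medium, held 30 min at room temperature, then given cAMP-d2 and anti-cAMP-cryptate; fluorescence was read after 1 h. Fifteen concentrations, triplicate.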

[19] = qHTS assay to identify small molecule antagonists of the sonic hedgehog signaling (Shh) pathway (AID 1259369; calls by dose curve; note: nearly all actives have a fitted effect of over 45% in size)
How it was run: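 Conditioned medium drives Shh signalling in 3T3Gli1-Luc cells; compounds in DMSO co-applied, 24hr at 37 C, then luciferase luminescence.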

[20] = target: Estrogen receptor (Homo sapiens) (UniProt P03372); test: qHTS assay to identify small molecule agonists of the estrogen receptor alpha (ER-alpha) signaling pathway in the presence of an antagonist (AID 1259383; calls by dose curve; note: top concentration of the series differs between compounds; nearly all actives have a fitted effect of over 15% in size)
Estrogen receptor (Homo sapiens), sequence (P03372 whole entry, looked up): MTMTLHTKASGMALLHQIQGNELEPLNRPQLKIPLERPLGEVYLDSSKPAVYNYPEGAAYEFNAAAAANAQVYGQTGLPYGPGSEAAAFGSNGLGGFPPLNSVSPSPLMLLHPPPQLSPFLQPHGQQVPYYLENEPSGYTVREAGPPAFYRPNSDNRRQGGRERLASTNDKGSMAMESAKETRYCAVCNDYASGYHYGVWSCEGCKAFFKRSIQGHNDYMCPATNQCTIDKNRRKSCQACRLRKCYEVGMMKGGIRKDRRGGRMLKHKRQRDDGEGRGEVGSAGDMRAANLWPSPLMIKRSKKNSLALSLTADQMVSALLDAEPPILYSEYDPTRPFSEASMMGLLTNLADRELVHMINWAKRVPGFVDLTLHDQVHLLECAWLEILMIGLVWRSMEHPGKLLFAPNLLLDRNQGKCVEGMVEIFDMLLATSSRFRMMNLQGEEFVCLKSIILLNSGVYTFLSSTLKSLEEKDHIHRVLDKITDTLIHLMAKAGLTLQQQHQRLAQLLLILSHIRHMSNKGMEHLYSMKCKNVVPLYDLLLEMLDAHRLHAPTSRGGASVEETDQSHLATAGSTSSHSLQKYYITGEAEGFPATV
How it was run: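 Using VM7Luc4E2 cells seeded 24hr before treatment, antagonist ICI-182,780 (10.0nM final) was added, followed by compounds at 15 concentrations. Plates incubated 22hr; ONE-Glo luminescence quantified reporter activity.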

Measured: Potency

CCN(CC)C(=O)c1ccc(O)c(OC)c1
not listed: [17] | [18] | [19] | [20]
inactive: all other assays above

COc1ccc(NC(C)=O)cc1
not listed: [1] | [6] | [15] | [16] | [19] | [20]
inactive: all other assays above

CCN1CCCC1CNC(=O)c1cc(S(N)(=O)=O)ccc1OC (stereo unspecified)
inactive: [19] | [3] | [17] | [18] | [6] | [7] | [8] | [13] | [14] | [15] | [16]

C#CC(O)C(CC)CCCC (stereo unspecified)
not listed: [1] | [12] | [19] | [20]
inactive: all other assays above

OCC(O)[C@@H](O)[C@H](O)[C@H](O)CO[C@H]1O[C@H](CO)[C@@H](O)[C@H](O)[C@H]1O (stereo partly specified)
not listed: [12] | [17] | [18] | [19] | [20]
inactive: all other assays above

CCCCCCC(CCCCCCCCCCC(=O)OCC(COC(C)=O)OC(C)=O)OC(C)=O (stereo unspecified)
not listed: [17] | [18] | [19] | [20]
inactive: all other assays above

CC1=CC(=O)CCC1
not listed: [6] | [17] | [19] | [20]
inactive: all other assays above

CCOC(=O)Nc1ccc2c(c1)N(C(=O)CCN1CCOCC1)c1ccccc1S2
not listed: [9] | [15] | [16] | [19]
inactive: all other assays above

CC1(C)SC(C)(C)SC(C)(C)S1
not listed: [6] | [15] | [16] | [19]
inactive: all other assays above

Nc1ccn(C2CO[C@H](CO)O2)c(=O)n1 (stereo partly specified)
not listed: [15] | [16] | [17] | [19]
inactive: all other assays above

CC(=O)CCc1ccc(O)cc1
not listed: [1] | [17] | [19]
inactive: all other assays above

Oc1ccc2c(c1)OC[C@@H](N1CCC(O)(c3ccc(F)cc3)CC1)[C@H]2O
active: [9] 10.6 µM
not listed: [6] | [17] | [18] | [19] | [20]
inactive: all other assays above

CC(C)CCCC(C)NCCC(C)C (stereo unspecified)
not listed: [1] | [12] | [19]
inactive: all other assays above

C/C=C1\C(=O)C[C@H]2[C@@H]3CCC4=CC(=O)CC[C@]4(C)[C@H]3CC[C@]12C
inactive: [1] | [3] | [4] | [5] | [20] | [7] | [13]
active: [2] 26.8 µM

CC12CCC(CC1=O)C2(C)C (stereo unspecified)
not listed: [6] | [7] | [17] | [18] | [19]
inactive: all other assays above

CC(C)(C)C(=O)/C=C/c1ccc(Cl)cc1
not listed: [4] | [17] | [19]
inactive: all other assays above
